This is an account of results in PubChem BioAssay (NCATS).

Structures are written as SMILES. A number with no mark means an inactive call. Records with an inconclusive call do not appear. The source made the active and inactive calls. The call rests on the fitted dose curve; in most records, active means well fitted curve in the direction sought with a large enough effect; inconclusive means small, poorly fitted or top-dose-only effect, or another doubt; inactive means no such curve, though single readings can be large; an effect the other way counts as inactive or inconclusive.

Assay [1] is described as follows: P-glycoprotein substrates identified in KB-8-5-11 adenocarcinoma cell line, qHTS therapeutic library screen (AID 1346987). Further: on the % scale 0 is the no-effect control and ±100 the full control effect; nearly all actives have a fitted effect of over 65% in size. The method, boiled down:
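Compounds are pinned in dose-response onto KB-8-5-11 cells (500 cells/well, colchicine-free medium) and left 72 h at 37 degree C. CellTiter-Glo luminescence then yields AC50 values.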

Assay [2] concerns Zika virus NS2B-NS3 protease (unlinked complex). The experiment in a line: Primary screen GU Rhodamine qHTS for Zika virus inhibitors: Unlinked NS2B-NS3 protease assay (AID 1347159). Further: on the % scale 0 is the no-effect control and ±100 the full control effect; nearly all actives have a fitted effect of over 60% in size. In a few lines:
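Enzyme 25 nM in Tris-HCl pH 8.0 + 0.01% Tween 20; compounds up to 114 microM, 15 min RT dark; + Rhod110 substrate 1.5 microM; read t0 and 15 min; delta fluorescence → % inhibition → 4-parameter Hill fit.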
(In qHTS, concentration-response curves come from the screen itself.)

The subject of assay [3] is Zika virus NS2B-NS3 protease (linked construct). The experiment in a line: Primary screen NINDS Rhodamine qHTS for Zika virus inhibitors (AID 1347160). Further: nearly all actives have a fitted effect of over 55% in size. In a few lines: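 Enzyme (25 nM, linked NS2B-NS3) was preincubated 15 min with compound in 10 mM Tris-HCl pH 8.0, 0.01% Tween 20. Rhodamine110 substrate (1.5 microM) was then added and fluorescence read at start and after 15 min.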

Assay [4] deals with Calcium and integrin-binding protein 1 (Homo sapiens) (UniProt Q99828). The experiment in a line: Primary qHTS for Identification of Calcium Integrin Binding Protein 1 (CIB1) Competitor (AID 1508620).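 Further: GST tagged CIB1 binding a fluorescein labelled alphaIIb integrin peptide tracer; top concentration of the series differs between compounds; on the % scale 0 is the no-effect control and ±100 the full control effect.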 The method, boiled down:
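Fluorescence polarization competition: CIB1-GST (1 uM final) preincubated with compound 15 min at room temperature, then FITC-labeled alphaIIb peptide (100 nM final) added for another 15 min. Polarization read at Ex 480/Em 540.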

The target in assay [5] is Glutathione peroxidase 1 (Homo sapiens) (UniProt P07203). The experiment in a line: Primary qHTS Assay for Inhibitors of Recombinant Selenoprotein Glutathione Peroxidase 1 (GPX1) (AID 1845191). Further: nearly all actives have a fitted effect of over 65% in size. The method, boiled down: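 GPX1 10 nM, GR 100 nM, GSH 1 mM, NADPH 0.5 mM, CHP 0.5 mM (final). 30-min cpd preincubation, RT. Ex340/Em450 read t=0, t=15 min.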
Sequence of Glutathione peroxidase 1 (Homo sapiens) (P07203 whole entry, looked up): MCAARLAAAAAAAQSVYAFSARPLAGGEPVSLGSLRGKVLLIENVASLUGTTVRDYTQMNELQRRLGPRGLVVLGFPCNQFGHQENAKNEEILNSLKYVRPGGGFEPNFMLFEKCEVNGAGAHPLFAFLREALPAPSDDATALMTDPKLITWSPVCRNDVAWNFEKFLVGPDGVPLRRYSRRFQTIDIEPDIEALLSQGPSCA
The target of assay [6] is Phospholipid hydroperoxide glutathione peroxidase GPX4 (Homo sapiens) (UniProt P36969). Briefly: Primary qHTS Assay for Inhibitors of Recombinant Selenoprotein Glutathione Peroxidase 4 (GPX4) (AID 1845192). Further: nearly all actives have a fitted effect of over 65% in size. Further: potency means the concentration at half of the fitted maximal effect. In a few lines:
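qHTS, GR-coupled: GPX4 200 nM + cpd 30 min RT → GSH 1 mM, NADPH 0.5 mM, GR 100 nM → CHP 0.5 mM start; fluor 340/450 at t0 and t15 min; no-enzyme wells as control.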

Assay [7] concerns the target Luciferin 4-monooxygenase (Photinus pyralis) (UniProt P08659). The experiment in a line: Primary firefly luciferase (FLuc) qHTS assay for identification of artifact compounds. (AID 1845220). Further: nearly all actives have a fitted effect of over 60% in size. Particulars: outcome: dose series up to 54.1 µM unless noted. In a few lines:
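In this counter-screen for luciferase artifacts, test compounds met substrate (10 uM each luciferin and ATP) before 10 nM enzyme started the reaction. Light output was measured 5 min later.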

Assay [8] can be described thus: Primary fluorescence-based thiol-reactive (MSTI) qHTS assay for identification of artifact compounds. (AID 1845221).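 Further: thiol-reactive compounds lower the probe fluorescence signal; nearly all actives have a fitted effect of over 65% in size.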 In a few lines:
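qHTS titration of compound; 4 uM MSTI, PBS pH 7.4, 2% DMSO; 1 h RT, dark; fluorescence 525/598 nm; normalized to Acetyl-MSTI and MSTI; 4-parameter Hill fit.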

The subject of assay [9] is Nanoluciferase (engineered Oplophorus gracilirostris luciferase). Briefly: Primary Nanoluciferase (NLuc) qHTS assay for identification of artifact compounds. (AID 1845222). Further: potency means the concentration at half of the fitted maximal effect. In a few lines: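 Using secreted nanoluciferase in S16 culture medium (0.22 um filtered, 1:55 dilution), compounds were preincubated 15 min at RT. Signal was generated with Nano-Glo reagent (1:100) over 5 min.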

In another assay the test system is HaCat. The experiment in a line: Cytotoxic Profiling of Annotated Libraries Using Quantitative High-Throughput Screening (AID 1296008). Further: nearly all actives have a fitted effect of over 60% in size. Further: potency means the concentration at half of the fitted maximal effect. On max response: on the % scale 0 is the no-effect control and ±100 the full control effect. Particulars: Five cell lines viability, CellTiter-Glo ATP luminescence, 48-72 h; max response: hits give low values. In a few lines: (§1)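 Compounds were pin-transferred onto cells and incubated 48 or 72 hr at 37 degree Celsius, 95% humidity. CellTiter-Glo was added, plates sat 10 min at room temperature, then ATP-coupled luminescence was imaged as the viability read-out.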
For orientation: In ATP-based viability assays light output follows the ATP content of the culture.

The next assay has as its system KB-3-1. Described as above. Particulars: Five cell lines viability, CellTiter-Glo ATP luminescence, 48-72 h; max response: hits give low values. The method, boiled down:
as §1

For the next assay, the system named is CASKI. Briefly: Primary qHTS to identify gynecologic anti-cancer compounds using libraries of approved drugs and bioactive compounds (AID 1345084). Further: nearly all actives have a fitted effect of over 55% in size. Further: potency means the concentration at half of the fitted maximal effect. Particulars: Gynecologic cancer cell panel viability, ATPlite luminescence, 48 h; series mostly up to 57.5 µM. In a few lines:
(§2)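 Cells, 1,000 per well, were allowed to settle for 16 h at 37 C before compound addition. Five concentrations were tested for 48 h, and viability was read by ATPlite luminescence after 15 min at room temperature.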

In another assay the test system is OV90. The description is as above. Particulars: Gynecologic cancer cell panel viability, ATPlite luminescence, 48 h; series mostly up to 57.5 µM. In a few lines:
as §2

The test system of a further assay is Tov-21-G. Described as above. Particulars: Gynecologic cancer cell panel viability, ATPlite luminescence, 48 h; series mostly up to 57.5 µM. The method, boiled down: as §2
The nature of assay [10]: Primary qHTS for inhibitors of nuclear receptor binding SET domain protein 2 (NSD2) in an isogenic RCH-ACV NSD2 p.E1099K mutant (9B) (AID 1645876). Further: nearly all actives have a fitted effect of over 70% in size. Further: potency means the concentration at half of the fitted maximal effect.
A short description of assay [11]: Primary qHTS for inhibitors of nuclear receptor binding SET domain protein 2 (NSD2) in an RCH-ACV wild type WT cells (2C) (AID 1645877). Further: nearly all actives have a fitted effect of over 70% in size. Further: potency means the concentration at half of the fitted maximal effect.
Another assay concerns JEG-3. Briefly: Primary qHTS to identify gynecologic anti-cancer compounds using libraries of approved drugs and bioactive compounds (AID 1345084). Further: nearly all actives have a fitted effect of over 55% in size. Further: potency means the concentration at half of the fitted maximal effect. Particulars: Gynecologic cancer cell panel viability, ATPlite luminescence, 48 h; series mostly up to 57.5 µM. In a few lines:
as §2

Sequence of Phospholipid hydroperoxide glutathione peroxidase GPX4 (Homo sapiens) (P36969 whole entry, looked up): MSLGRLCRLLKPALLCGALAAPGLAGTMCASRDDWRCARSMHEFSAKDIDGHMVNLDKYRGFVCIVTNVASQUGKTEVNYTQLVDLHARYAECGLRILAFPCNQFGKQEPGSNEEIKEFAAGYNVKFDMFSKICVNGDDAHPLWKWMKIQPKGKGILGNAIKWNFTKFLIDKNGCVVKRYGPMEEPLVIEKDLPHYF
Sequence of Calcium and integrin-binding protein 1 (Homo sapiens) (Q99828 whole entry, looked up): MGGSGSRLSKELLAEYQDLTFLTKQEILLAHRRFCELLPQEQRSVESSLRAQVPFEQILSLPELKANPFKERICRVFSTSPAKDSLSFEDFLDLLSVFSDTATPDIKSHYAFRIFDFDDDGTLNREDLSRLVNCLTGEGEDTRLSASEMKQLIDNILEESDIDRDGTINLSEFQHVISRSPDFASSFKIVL

With `C/C=C(\C)C(=O)O[C@@H]1[C@@H](C)[C@]2(O)C3C=C(C)C(=O)[C@@]3(O)CC(CO)=C[C@H]2C2C(C)(C)[C@@]21OC(=O)C(C)CC` (some centres undefined), the Potency result in assay [1], in assay [2], in assay [3], in [4], in assay [5] and in [6] was “inactive” in each case. The Potency result (in [8]; in [9]; in the assay on CASKI; with OV90; in the assay on Tov-21-G) was “inactive” each time. In addition, the molecule was classed as inactive (in assay [7]; in the assay with HaCat; in the assay with KB-3-1).
On to `C[C@@H]1Cc2c(Cl)cc(C(=O)N[C@@H](Cc3ccccc3)C(=O)O)c(O)c2C(=O)O1`, for which the Potency entry (in assay [2]; in assay [3]; in assay [8]; in [9]; with CASKI; in the assay with JEG-3) was “inactive” throughout. In addition, the Potency result in the assay on OV90 and in the assay with Tov-21-G was “inactive” throughout. In addition, the Potency was 8.98 µM (active) in [10] and 6.36 µM (active) in assay [11]. The outcome (in [7]; in the assay on HaCat) was inactive.
Consider `N#Cc1ccccc1-c1cc(-c2ccccn2)cn(-c2ccccc2)c1=O`, for which the Potency result in assay [3], in [4], in [10], in assay [11], in assay [5] and in assay [8] was “inactive” throughout. For the same molecule, the Potency result with CASKI, in the assay on JEG-3, in the assay on OV90 and in the assay with Tov-21-G was “inactive” throughout. Also, the values for the Potency in assay [6] and in assay [9] were 25.5 µM (active) and 10.7 µM (active), respectively. Besides, the molecule was classed as inactive in assay [7]. The max response in the assay on HaCat is 1.04%; in the assay with KB-3-1, -4.86%.
With `COC1CC(OC2CCC3(C=O)C(CCC4C3CCC3(C)C(C5=CC(=O)OC5)CCC43O)C2)OC(C)C1O` (centres undefined), the Potency in assay [10] is 0.0796 µM (active); with HaCat it was 2.82 µM (active); in the assay on CASKI it was 1 µM (active); with JEG-3, 0.631 µM (active); in the assay on OV90 it was 1 µM (active); with Tov-21-G, 0.178 µM (active). In addition, the Potency entry in [5], in [6] and in [9] was “inactive” throughout. In assay [7], the outcome is “inactive [at 25.7 µM]”.
As for `C[C@]12CC[C@H](OC3OC(CO)C(O)C(O)C3OC3OC(CO)C(O)C(O)C3O)C[C@@H]1CC[C@@H]1C2CC[C@]2(C)[C@@H](C3=CC(=O)OC3)CC[C@]12O` (some centres undefined), the Potency entry in assay [2], in assay [3], in assay [4], in assay [5], in assay [6] and in assay [8] was “inactive” in each case. Further, the Potency result (in assay [9]; in the assay on CASKI; in the assay on JEG-3; in the assay with OV90) was “inactive” each time. Besides, the Potency in [10] is 4.3 µM (active). In [7], the molecule was called inactive. The max response with HaCat was -2.72%; in the assay on KB-3-1, 6.08%.
Turning to `C/C1=C/[C@@H](C)C/C=C/[C@H]2[C@@H]3O[C@]3(C)[C@@H](C)[C@H]3[C@H](Cc4c[nH]c5ccccc45)NC(=O)[C@]32C(=O)/C=C\C(=O)[C@@H]1O`, the Potency result in assay [2], in assay [3], in [4], in [5], in assay [6] and in [9] was “inactive” each time. Besides, the Potency entry with CASKI, with JEG-3, in the assay on OV90 and with Tov-21-G was “inactive” in each case. Also, the Potency in assay [10] was 3.99 µM (active); in [11] it was 0.502 µM (active); with KB-3-1, 7.96 µM (active). Moreover, in assay [7], the molecule was classed as inactive.
